The list is not random: actives were taken first. Their share in the collection is about 7.5%.
SMN2 splice enh = qHTS Assay for Enhancers of SMN2 Splice Variant Expression; HEK293 SMN2-luciferase splicing reporter, luminescence, 30-36 h; 210,000 tested, 2.8% active; Potency, µM (series often up to 46.1 µM), without a hit: top-dose activity change, positive = activation, usual class: activators; also: % of control where 0% means no effect; nearly all actives have a fitted effect of over 55% in size
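HEK293 cells carry an SMN2 […]–luciferase reporter in which exon 7 inclusion puts luciferase in frame. Cells were plated 10-12 h before compound addition, then incubated 30-36 h at 37C. ONE-Glo luminescence was read; sodium butyrate at 4.5 mM final served as control.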
ELG1 genotoxic = qHTS screen for small molecules that induce genotoxicity in human embryonic kidney (HEK293T) cells expressing luciferase-tagged ELG1. HEK293T ELG1-luciferase reporter, luminescence, 16 h. Potency, µM (top dose mostly 46 µM), for inactives: top-dose activity change, positive = activation, hits mostly activators. 330,000 tested, 1.3% active. AID 504466, 2011; also: % of control where 0% means no effect; nearly all actives have a fitted effect of over 60% in size
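ELG1-luciferase HEK293T cells, 2,000/well; compound pinned in; 16 hr, 37 °C, 5% CO2; ONE-Glo, 30 min RT; luminescence on CCD imager.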
FLuc counter = qHTS profiling assay for firefly luciferase inhibitor/activator using purifed enzyme and Km concentrations of substrates (counterscreen for miR-21 project). Luciferin 4-monooxygenase (Photinus pyralis), P08659. purified FLuc, Km substrates, luminescence inhibition. Potency, µM (series often up to 57.5 µM), for inactives: at the highest dose activity change, negative = inhibition, hits mostly inhibitors. 360,000 tested, 6.9% active. AID 588342, 2011;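 also: plate controls were vehicle for no effect and reference inhibitor for full effect; nearly all actives have a fitted effect of over 55% in size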
Target sequence (P08659 whole entry, looked up): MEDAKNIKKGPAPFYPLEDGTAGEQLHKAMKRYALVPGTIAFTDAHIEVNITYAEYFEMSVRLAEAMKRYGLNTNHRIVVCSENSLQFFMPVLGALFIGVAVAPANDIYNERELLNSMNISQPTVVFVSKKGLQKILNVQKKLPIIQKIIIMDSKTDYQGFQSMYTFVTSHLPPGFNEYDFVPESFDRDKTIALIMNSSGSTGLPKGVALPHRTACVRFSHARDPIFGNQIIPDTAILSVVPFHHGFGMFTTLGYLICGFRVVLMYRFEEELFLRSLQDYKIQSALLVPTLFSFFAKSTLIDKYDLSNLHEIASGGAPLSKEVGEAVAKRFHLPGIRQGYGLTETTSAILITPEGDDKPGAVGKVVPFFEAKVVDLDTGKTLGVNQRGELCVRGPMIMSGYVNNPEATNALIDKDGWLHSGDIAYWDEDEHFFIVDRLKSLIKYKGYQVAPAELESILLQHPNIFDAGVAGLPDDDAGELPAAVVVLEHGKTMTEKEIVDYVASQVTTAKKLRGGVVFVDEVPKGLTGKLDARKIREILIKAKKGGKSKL
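Biochemical qHTS of compounds, final roughly 60 µM downward over six points, against 10 nM purified firefly luciferase using Km concentrations of substrates (10 uM D-luciferin, 10 uM ATP) in Tris acetate pH 7.5 buffer; luminescence output.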
Luc counter = Counterscreen for Luciferase (Kinase-Glo TM) Inhibition; Luciferin 4-monooxygenase (Photuris pensylvanica), Q27757; Kinase-Glo luciferase, ATP luminescence, 8 min; Potency, µM (series often up to 38.3 µM), for inactives: at the highest dose activity change, negative = inhibition, usual class: inhibitors; 200,000 tested, 0.28% active; also: % is scaled to controls: 0 for no effect and ±100 for the full control effect; nearly all actives have a fitted effect of over 60% in size
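Compounds were added to a substrate mix at pH 7.2 (50 mM imidazole, 10 uM ATP, within the enzyme's linear range), followed by Kinase-Glo detection reagent; luminescence was measured after 8 minutes at ambient temperature.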
NPC1 promoter act = qHTS Assay for NPC1 Promoter Activators | Huh7 NPC1 promoter luciferase reporter, 24 h | Potency, µM (doses to about 9.22 µM), inactives show at the highest dose activation, usual class: activators | 320,000 tested, 2.4% active; also: % of control where 0% means no effect; nearly all actives have a fitted effect of over 60% in size
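Luminescence from an NPC1 promoter-driven luciferase reporter in stably transfected Huh7 cells was measured after 24 h compound treatment at 37 °C, followed by 10 min ambient incubation with luciferase detection reagent.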
Rab9 promoter act = qHTS Assay for Rab9 Promoter Activators | 320,000 tested, 2.8% active | Potency, µM (top dose mostly 9.22 µM), without a hit: at the top dose activation, negative = inhibition, hits mostly activators | Huh7 Rab9 promoter-luciferase reporter, luminescence, 24 h | AID 485297, 2010; also: % of control where 0% means no effect; nearly all actives have a fitted effect of over 60% in size
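Promoter activation is measured as luciferase luminescence in Huh7 cells stably transfected with a Rab9 promoter–luciferase construct, following 24 h compound exposure at 37 °C and 10 min reagent incubation at ambient temperature.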
Active calls of the source: *; ? = inconclusive; . = no result given; [ ] = dose if it differs, or a comment. Calls follow the shape of the dose curve; as a rule, active = well fitted curve in the direction sought with a large enough effect; inconclusive = small, poorly fitted or top-dose-only effect, or another doubt; inactive = no such curve, though single readings can be large; an effect the other way counts as inactive or inconclusive. Potency is read from the fitted curve at half-maximal effect.

SMILES | SMN2 splice enh | ELG1 genotoxic | FLuc counter | Luc counter | NPC1 promoter act | Rab9 promoter act
Cc1sc2c(c1C)C(=O)NC(c1ccccc1F)N2 (stereo not given) | . | ? | 17µM* | . | 27% | ?
CCN(CC)c1ccc(-c2nn3c(-c4ccccc4OC)nnc3s2)cc1 | -41% | -17% | 19µM* | 8% | -18% | -20%
O=C(Nc1ccccc1)Nc1ccc(C(=O)N2CCOCC2)cc1 | 20µM* | ? | 13µM* | 3.2µM* | ? | 1%
COc1ccc(C)cc1NC(=O)c1cc2c(s1)CCC2 | ? | 13% | 15µM* | -5% | 1% | ?
O=C(CSc1ncn[nH]1)N/N=C/c1ccc(Br)cc1 | . | 1% | 15µM* | . | 1% | 0%
COc1ccc(C(C)NC(=O)c2cccc([N+](=O)[O-])c2)cc1OC (stereo not given) | -3% | 1% | 1% | 1% | -1% | -2%
N#Cc1cccc(-c2csc(N3CCC(C(N)=O)CC3)n2)c1 | . | . | -17% | . | . | .
CC(=O)CSc1nc(-c2ccccc2)c(-c2ccccc2)o1 | . | -1% | 3% | . | 0% | -1%
Cc1cc(/C=N/Nc2ccc([N+](=O)[O-])cn2)c(C)n1-c1ccc(C(=O)O)cc1 | -9% | 11% | ? | -1% | 0% | 0%
CC1CC(C)CN(C(=O)CN2C(=O)NC3(CCCCCC3)C2=O)C1 (stereo not given) | . | 4% | . | . | . | .
COc1ccc(OC)c2c1cc(C(=O)N[C@@H](Cc1ccccc1)C(=O)O)n2C | . | -2% | -2% | . | 0% | 0%
COc1cc2ccccc2cc1C(=O)Nc1ccc(N2CCN(C(=O)C(C)C)CC2)cc1 | . | -13% | -8% | . | 2% | -1%
c1ccc(C(c2ccccc2)c2nc(-c3cccnc3)no2)cc1 | . | 2% | 0% | . | -7% | 0%
O=C(NC(=S)NC1CCCCC1)c1ccc(F)cc1 | . | ? | ? | . | ? | 4µM*
Cc1nc(NC(=O)c2ccc(F)cc2)sc1C(=O)Nc1ccc2c(c1)CCC2 | ? | 7% | 13µM* | ? | 0% | 5%
CC(=O)N[C@H](Cc1c[nH]c2ccccc12)C(=O)O | -12%[9.22 µM] | . | . | -3%[7.66 µM] | . | .
CC(C)=NNc1nc2c(c(=O)n(C)c(=O)n2C)n1C | . | 1% | -10% | . | 7% | -4%
Cc1cccc2c1cnn2C(=O)Nc1ccc(Br)cc1F | . | 5% | ? | . | 0.28µM* | ?
COc1ccc(N2C(=O)C(Cl)=C(Nc3ccccc3OC)C2=O)cc1 | -33% | 1% | 24µM* | 3% | 2% | -7%
O=C(CNC(=O)c1ccccc1)OCc1nc2ccccc2s1 | . | ? | 9.5µM* | . | 8% | 7%
Cc1nn2c(-c3ccco3)ccnc2c1-c1ccc(Cl)cc1 | -13% | . | 5.4µM* | . | . | .
Cc1sc(NC(=O)c2ccco2)c(C(=O)c2ccc(Cl)cc2)c1C | -19% | 1% | -9% | 3% | -1% | -2%
O=C(O)C(=Cc1ccnc2ccccc12)C(=O)O | -5%[9.22 µM] | . | . | -1%[7.66 µM] | . | .
CCOc1ccc(CC(=O)Nc2sc(Cc3ccccc3)c(C)c2C(N)=O)cc1OCC | -2% | -2% | -6% | 2% | -1% | -1%
CCOC(=O)CC(=O)N/N=C/c1c(N)n(C)c(=O)n(C)c1=O | -28% | 0% | -4% | 1% | 5% | 1%
SMILES | SMN2 splice enh | ELG1 genotoxic | FLuc counter | Luc counter | NPC1 promoter act | Rab9 promoter act
O=C(CCl)Nc1cccc(-c2cnc3ccccc3n2)c1 | -2% | -38% | 12µM* | -5% | -5% | -34%
CCN(CC)C(=O)c1cn(-c2ccccc2)nc1-c1ccc2c(c1)OCCO2 | -25% | -9% | -1% | 5% | -5% | 18%
NCc1ccc(-c2nc3ccccc3o2)cc1 | ? | ? | ? | 10% | ? | 22%
CCN(CC)C(=O)c1sc(NC(=O)C(Sc2ccccc2)c2ccccc2)c(C(=O)OC(C)C)c1C (stereo not given) | -1% | -8% | 7% | -2% | -2% | -9%
Cc1cc(Nc2ccccc2O)c2ccccc2n1 | . | -2% | 0% | 1% | 0% | -2%
CC(C)(C)c1ccc(C(=O)Nc2onc3c2CCCC3)cc1 | 11µM* | . | 0.34µM* | . | . | .
N/C(=N\OC(=O)COc1ccc(Br)cc1Cl)c1ccccn1 | 7.1µM* | 2.6µM* | 1.5µM* | -11% | 2.8µM* | 2.8µM*
Cc1cc(C2=NNC(=NC3CC3)SC2)c(C)n1-c1ccccc1F | -93% | -11% | 0.21µM* | 11µM* | -24% | -37%
O=C(NCc1ccccn1)c1cc(-c2ccc(Cl)cc2)nc2ccccc12 | 16% | -6% | 5.4µM* | -2% | 3% | -1%
Cc1ccc(C(=O)Nc2ccc3ncccc3c2)cc1 | . | ? | 0.11µM* | . | ? | 0.1µM*
O=C(CNC(=O)c1ccccc1F)N/N=C/c1ccc2c(c1)OCO2 | . | ? | 17µM* | . | ? | ?
CCN1C(=S)SC(=O)C1=C1C=C(C)OC(C)=C1 | 1% | 13% | ? | 14% | ? | ?
COc1ccc(/C=C(\NC(=O)c2ccc(C)cc2)C(=O)Nc2c(C)n(C)n(-c3ccccc3)c2=O)cc1 | -6% | -2% | -2% | 4% | -4% | -3%
O=C(OCC#CCSc1nnc(-c2ccc(Br)cc2)o1)c1cccs1 | -45% | 8% | ? | 12% | -5% | -2%
c1csc(-c2nnc(NC3CCCCC3)c3ccccc23)c1 | 3% | -1% | 12µM* | 1% | -2% | -3%
CC(=O)c1cccc(NC(=O)c2sc3nc4n(c(=O)c3c2C)CCCCC4)c1 | . | -6% | -17% | . | -3% | -4%
COc1ccc(CC(=O)O/N=C(\N)c2ccccn2)cc1OC | . | 1% | -14% | . | 9% | 0%
COc1ccc(CCNC(=S)N2CCC(C(=O)c3ccc(F)cc3)CC2)cc1OC | -65% | -8% | -5% | -5% | -18% | -24%
Cc1[nH]c2ccc(C(=O)N3CCN(Cc4ccccc4)CC3)cc2c1C | . | 2% | 6µM* | . | 16% | 3%
CCOc1ccc(NC(=S)NC23CC4CC(CC(C4)C2)C3)cc1 | . | 2% | -1% | . | -1% | 0%
Cc1cc(C)nc(NC(=O)/C=C/c2ccc(Cl)cc2Cl)c1 | 10% | ? | 7.6µM* | -5% | ? | 3.5µM*
CC1CCN(c2nnc(-c3cccs3)c3ccccc23)CC1 | -1% | 6% | 9.5µM* | 4% | 0% | 8%
N#Cc1ccccc1S(=O)(=O)Nc1ccc2c(c1)OCCO2 | . | -3% | -16% | . | -3% | 10%
O=C1/C(=C/c2ccc(O)cc2)CCc2ccc([N+](=O)[O-])cc21 | 8% | 0% | -20% | 2% | -6% | -1%

Source: PubChem BioAssay
